Results: PubChem BioAssay AID1220 (Sanford-Burnham Center for Chemical Genomics, 2008)
Out of some 190,000 compounds screened, about 1,300 (0.68%) were called active. No stated cut-off is given here; in the data, active means inhibition above about 50%; inactive means the rest. The list comes from a sample in which actives are over-represented; it also holds similar structures and randomly drawn compounds.

Each compound was assayed against Mannose-6-phosphate isomerase (Homo sapiens) (UniProt P34949) (assay: human PMI inhibitors, high substrate, primary screen, biochemical, fluorescence intensity, high mannose 6-phosphate (AID 1220)). Details: recombinant PMI enzyme, coupled fluorescence intensity; at 20 µM; hits give high values.
Mannose-6-phosphate isomerase (Homo sapiens), sequence (P34949 whole entry, looked up): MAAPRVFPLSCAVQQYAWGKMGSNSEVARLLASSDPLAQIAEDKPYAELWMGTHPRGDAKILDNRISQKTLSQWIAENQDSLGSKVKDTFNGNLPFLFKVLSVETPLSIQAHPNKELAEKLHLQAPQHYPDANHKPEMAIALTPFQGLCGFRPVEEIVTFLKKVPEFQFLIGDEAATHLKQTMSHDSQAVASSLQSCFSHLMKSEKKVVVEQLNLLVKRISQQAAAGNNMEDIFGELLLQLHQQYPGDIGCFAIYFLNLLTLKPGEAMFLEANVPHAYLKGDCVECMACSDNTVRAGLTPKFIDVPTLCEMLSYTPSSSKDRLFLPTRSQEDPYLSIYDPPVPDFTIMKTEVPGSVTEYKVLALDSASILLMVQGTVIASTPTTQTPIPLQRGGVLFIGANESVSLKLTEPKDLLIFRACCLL

inhibition, active:
CCOc1cc(/C=C2\C(=O)N(Cc3ccc(C)cc3)C(C)=C2C(=O)OC)ccc1O 53.3%
Cc1nn(-c2ccccc2)c2[nH]c(=O)c(CNc3ccc(N4CCOCC4)cc3)cc12 55.6%
COc1ccc2c(c1)C1=NN(/C(C)=C/C(C)=O)C(c3ccc(F)cc3)C1CC2 (stereo not given) 56.3%
COc1ccc2c(c1)CC/C(=C/c1ccco1)C2=O 57.4%
CCc1[nH]c(=O)[nH]c1C(C)S(=O)(=O)c1ccc(C)cc1 (stereo not given) 70.3%
CCOC(=O)c1cc2c(ccn2C)n1Cc1ccccc1Cl 50.5%
CC1(C)CC(=O)C2=C(C1)N(c1cccnc1)C(N)=C(C#N)C2c1cccs1 (stereo not given) 53.9%
Cc1ccc2nc(N3CCN(c4ccccc4)CC3)c(C=O)c(=O)n2c1 50.4%
CCOC(=O)C1CCN(C(=O)c2c(C)oc3c2C(=O)c2ccccc2C3=O)CC1 55.2%
O=C1C(Cl)=C(NCCN2CCCCC2)C(=O)c2ccccc21 54.3%
O=[N+]([O-])c1ccc(N2CCN(CCO)CC2)c2ncccc12 65%
COc1cc(C(Nc2ccccn2)c2ccc3ccc(C)nc3c2O)cc(OC)c1O (stereo not given) 62.2%
CCOc1cc(N2CCOCC2)c(OCC)cc1NC(=O)Cc1ccccc1OC 51.7%
Cc1cc(N2CCN(C)CC2)nc2ccc(NC(=S)NCCCN3CCc4ccccc4C3)cc12 58.5%

inhibition, inactive:
O=C(O)C1CCCCC1C(=O)Nc1ccccc1Cl (stereo not given) -0.8%
O=c1[nH]cnc2ccsc12 -6%
Oc1ccc(Br)cc1C=Nc1ccc(Cl)cc1 13.7%
Cc1nc2ccc(NC(=O)c3ccc(S(=O)(=O)N4CCOCC4)cc3)cc2s1 -2.3%
CC(=O)N1C(=O)C2(C(C#N)=C(N)Oc3cc(C)oc(=O)c32)c2ccccc21 (stereo not given) 11%
CCCCn1c(NC(=O)c2ccccc2)nc2ccccc21 -3.6%
Cc1[nH]n(-c2ccccc2)c(=O)c1/C=N/O 5.9%
O=C(CN1CCCCCC1)Nc1ccc(F)c(F)c1 -9.6%
c1cncc(-c2nn[nH]n2)c1 -12.1%
Cc1ccc(NCC(=O)N/N=C/c2cccc(Oc3ccccc3)c2)cc1 10.5%
O=C1CN2NC(=S)N(c3ccc(Cl)cc3)C2=CN1c1ccc(Cl)cc1 -2.8%
O=C(CCc1ccccc1)NNC(=O)C1CCCCC1 -4.6%
COC(=O)C1=C(C)N(Cc2ccc(C)cc2)C(=O)/C1=C\c1cc(OC)c(OC)c(OC)c1 23.1%
CC1=CC(=O)c2ccccc2C1=O -13.3%
CCCn1c(C)cc(C)c(C#N)c1=O -3.4%
COc1cc(/C=N/S(=O)(=O)CCc2ccccc2)ccc1O 14.1%
COc1ccc(C(=O)Nc2cc(OC)cc(OC)c2)cc1 10%
O=C(Nc1ccccc1)C1=C[C@@H](c2ccccc2)C[C@@H](OCc2ccc(CO)cc2)O1 15.7%
CCN(Cc1ccccc1)C(=O)Cn1cc2c(n1)CCCC2 10.5%
CC(C)Cc1ccc(/C=C/C(=O)N2CCCCC2)cc1 9.7%
CCn1c2ccccc2c2cc(NC(=S)N3CCOCC3)ccc21 3%
O=C(CCN1CCCCC1)c1ccc2c(c1)OCCO2 43%
COc1ccc(C2C(C(=O)c3ccc(C)o3)=C(O)C(=O)N2c2cc(C)on2)cc1OC (stereo not given) -22.3%
COc1cc2c(cc1OC)C1=C(C#N)CN(C3CCCCC3)CN1CC2 32.8%
CN(C)CCNC(=O)C1CC(=O)N(c2ccc(F)c(Cl)c2)C1 (stereo not given) -1.8%
CC1=CC(C)(C)Nc2ccc(OC(=O)CN3C(=O)c4ccccc4C3=O)cc21 26.2%
COc1ccc(-n2c(C)cc(C(=O)COc3ccc(C)nc3[N+](=O)[O-])c2C)cc1 41%
CCOC(=O)c1cnc2ccc(OCC)cc2c1NCc1ccccc1 43.5%
CNC(=S)N1N=C(c2ccccc2)CC1c1ccccc1Cl (stereo not given) 1%
Cc1c(Cl)cccc1NC(=S)Nc1ccccn1 3.2%
CCOC(=O)c1ccc(NC2OC(=O)c3ccccc32)cc1 (stereo not given) -0.5%
CCOC(=O)c1ccc(NC(=O)CSc2nnc(CNc3ccc(C)cc3)n2C)cc1 11.2%
COc1ccc(N2C(=O)C(Cl)=C(N(CCO)Cc3ccccc3)C2=O)cc1 3.2%
Nc1ccc(-c2ccc(N)c([N+](=O)[O-])c2)cc1[N+](=O)[O-] -2.3%
Cc1ccc(Cl)cc1N1CCN(C(=O)CCC(=O)O)CC1 -5.1%
Cc1ccc2ccc(C(Nc3ccccn3)c3ccccc3)c(O)c2n1 (stereo not given) 11.4%
Cc1cc(C)c(S(=O)(=O)Cc2ccccc2)c(=O)[nH]1 -13%
O/N=C/c1cn(-c2ccccc2)nn1 6.9%
Cc1csc(NC(=O)C2C3C=CC(O3)C2C(=O)O)n1 (stereo not given) 5%
O=C(Nc1ccc(S(=O)(=O)Nc2ncccn2)cc1)C1COc2ccccc2O1 (stereo not given) 8.2%
NC(=O)NNC(=S)Nc1cccc2ccccc12 27.8%
Cc1cc(-c2ccccc2)nc(N(C)N)c1S(C)(=O)=O -2.2%
CCC(C)c1ccc(O)c(N)c1 (stereo not given) 31.5%
Cc1ccc(NC(=O)CN2CCN(CCN=CC3=C(O)CC(C)(C)CC3=O)CC2)cc1 -3.9%
Cc1ccc(C(=O)NCC(=O)OC(C)C(=O)NCCC2=CCCCC2)cc1C (stereo not given) 4.6%
COc1ccc(CN=CC2=C(O)CC(C)(C)CC2=O)cc1 12.4%
COc1ccc(N2CSC3=C(C#N)C(c4ccc(OC)c(OC)c4)CC(=O)N3C2)c(OC)c1 (stereo not given) -8.6%
Cc1cc(C2=NNC(=NCCc3ccccc3)SC2)c(C)n1CC1CCCO1 (stereo not given) -32.7%
Cc1ccc(-n2nnnc2Sc2nc([N+](=O)[O-])nn2C)cc1 18.5%
CC(=O)N1C(c2ccccc2)CC(=O)OC1c1ccc2c(c1)OCO2 (stereo not given) 9.9%
O=C(Oc1ccc2ccc(=O)oc2c1)C1CCCCC1 -2.5%
O=C(O)c1ccc(NS(=O)(=O)c2ccc3c(c2)C(=O)c2ccccc2C3=O)cc1 2.7%
CC1(O)C(=O)c2ccccc2N(c2ccccc2)C1=O (stereo not given) -4.8%
COc1cccc(CN2CCN(Cc3[nH]c4ccccc4c3C)CC2CCO)c1 (stereo not given) -0.2%
Cc1ccc(N2C(N)=C(C#N)C(c3cccnc3)C3=C2CCCC3=O)cc1 (stereo not given) 47.7%
COc1ccccc1-n1c(=S)[nH]c2c(sc(=S)n2-c2ccccc2)c1=O -3.7%
Cc1cccc(C)c1NS(=O)(=O)c1ccc2c(c1)C(=O)c1ccccc1C2=O 21%
O=C(Nc1ccccc1)c1cc2c(=O)c3ccccc3oc2nc1C(F)(F)F 4.4%
O=C(c1ccc(Cl)cc1)c1c[nH]c(C(=O)NNc2cccc(Cl)n2)c1 4.5%
CCCCCCNC(=O)Nc1ccccc1 0.8%
CC[n+]1ccc(/C=C/c2ccc(N(C)C)cc2)c2ccccc21 -4.8%
COC(=O)c1ccc(CSc2cc(C)c3cc(C)cc(C)c3n2)o1 -4.5%
CCOC(=O)c1ccc(NC(=S)NC2CCCC2)cc1 -1.3%
CC/C(=N\Nc1ccccc1[N+](=O)[O-])c1ccc(O)cc1 -0.4%
CCCC(=O)NCCc1nc2ccccc2n1CC(=O)c1ccccc1 4.9%
CC1CCC2(CC1)NC(=O)N(NC(=O)CCl)C2=O (stereo not given) -10.3%
Cc1ccc(-n2[nH]c3c4c(ccc3c2=O)C(=O)c2ccccc2C4=O)cc1 13.1%
O=C(NCc1ccccc1)C1=C[C@@H](c2coc3ccccc3c2=O)C[C@@H](OCCCCO)O1 8.5%
O=C(COc1ccc([N+](=O)[O-])cc1)NCc1ccncc1 -2.2%
CCOc1cc(N2CCOCC2)c(OCC)cc1NC(=O)Cc1cccc2ccccc12 -0.6%
COc1ccc(CNC(=O)COC(=O)/C=C/c2ccco2)cc1 -4.8%
CCNC(=O)CC1C(=O)N(CC)C(=S)N1NC(=O)c1cccnc1 (stereo not given) -4.7%
CC1CCCN(S(=O)(=O)c2ccc(S(=O)(=O)N3CCC4(CC3)OCCO4)cc2)C1 (stereo not given) 2.2%
CCOC(=O)C(C)Oc1cccc2c(=O)n(CC(=O)Nc3ccc(OCC)cc3)ccc12 (stereo not given) 7.6%
COCc1cc(C)nc2sc(C(=O)NCCO)c(-n3cccc3)c12 -8.1%
CCN(CC)C(=S)SSC(=S)N(CC)CC 0.3%
Cc1cccc(N)c1-c1c(C)cccc1N 5.8%
CCOc1cc(C(=O)N2CCN(c3ccc(C(C)=O)cc3)CC2)cc(OCC)c1OCC 6.8%
COC(=O)/C=C1\N/C(=N\c2nc(C)cc(C)n2)N(c2ccc(C)cc2)C1=O -5.3%
Cc1ccc(C(=O)Oc2ccccc2N2C(=O)C3C4CCC(C4)C3C2=O)cc1 (stereo not given) 0.7%
O=C1/C(=C\c2ccc(-c3ccccc3[N+](=O)[O-])o2)C(c2ccccc2)=NN1c1ccccc1 -2.3%
